# Measurements published in PubChem BioAssay (NCI).
# Compounds without any hit were thinned out: in the full panel of roughly 83,000, 20% have a hit.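 Treatment: one concentration, 48 hours, 96-well format. Scoring: percent growth, with anything below 10 considered active.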 Values without a mark were called inactive. Activity calls are given as the source filed them.
# How the values were obtained:
# Test in all cases: NCI-60 one-dose screen, 48 h (100 = growth as untreated, 0 = no growth, -100 = all killed)
# Details in all cases: 10 µM unless noted
# HCT-15 colon = system: HCT-15 colon
# SNB-19 CNS = system: SNB-19 CNS
# U251 CNS = system: U251 CNS
# PC-3 prostate = system: PC-3 prostate
# SK-MEL-5 melanoma = system: SK-MEL-5 melanoma
# UACC-62 melanoma = system: UACC-62 melanoma
# LOX IMVI melanoma = system: LOX IMVI melanoma
# SK-MEL-28 melanoma = system: SK-MEL-28 melanoma
# HT29 colon = system: HT29 colon
# SNB-75 CNS = system: SNB-75 CNS
SMILES,growth (HCT-15 colon),growth (SNB-19 CNS),growth (U251 CNS),growth (PC-3 prostate),growth (SK-MEL-5 melanoma),growth (UACC-62 melanoma),growth (LOX IMVI melanoma),growth (SK-MEL-28 melanoma),growth (HT29 colon),growth (SNB-75 CNS)
COc1ccccc1-n1c(-c2ccc(O)cc2C)cn2c3c(=O)[nH]c(=O)n(C)c3nc12,98.4%,117%,97.6%,77.1%,81.5%,76.6%,72.6%,104%,,
CSc1nc(N)c2c(n1)N(C)C=NS2(=O)=O,103%,,103%,94.7%,104%,97.4%,98.3%,122%,124%,
O=C1CNc2cc(Cl)ccc2N1,109%,,101%,104%,99.9%,101%,101%,107%,,89.8%
CN1CCN(CCCCCN=c2cc3c(=O)n(CCCCCN4CCN(C)CC4)c(=O)c4c(NCCCCCN5CCN(C)CC5)cc5c(O)n(CCCCCN6CCN(C)CC6)c(=O)c2c5c4-3)CC1,107%,3.84% (active),2.35% (active),12.6%,44.3%,21.9%,1.9% (active),-34.8% (active),,-8.4% (active)
COc1cccc(-c2nc3cc(NC(=O)c4ccc(Cl)c(C#N)c4)ccc3o2)c1,51.6%,,-12.9% (active),14.4%,5.38% (active),38.6%,21.9%,-7.87% (active),-3.37% (active),
COc1cc(/C=C/c2cc(/C=C/c3ccc(O)c(OC)c3)n(C(=O)Cc3ccccc3)n2)ccc1O,6.11% (active),7.03% (active),-2.58% (active),3.01% (active),-31.8% (active),1.59% (active),5.18% (active),-4.66% (active),,0.658% (active)
O=C1c2cc3c(cc2-c2c1c1ccc(Cl)cc1c(=O)n2CCCNCCO)OCO3,-78.3% (active),-62.8% (active),-94.6% (active),-85.5% (active),,-70.7% (active),-89.2% (active),-74% (active),,-88.8% (active)
Cc1ccc(NC(=O)c2sc3nc4c(cc3c2N)C(=O)CCC4)cc1,58.6%,72.2%,86.6%,73.2%,53.2%,69.2%,93.1%,84.8%,,86.3%
Cc1cc(C)cc(S(=O)(=O)n2ccc(-c3ccc4c(c3)CCC(C)(C)O4)n2)c1,82.3%,94.6%,85.6%,82.4%,82.9%,73.9%,95%,102%,,87.2%
COc1cc(/C=C/c2cc(/C=C/c3ccc(O)c(OC)c3)n(C(=O)c3ccc(Cl)cc3)n2)ccc1O,14.1%,45.6%,16.8%,4.59% (active),-32.4% (active),22.5%,13.9%,19.5%,,-2.93% (active)
COc1cc(-c2nnc(-c3nc(-c4cc(OC)c(OC)c(OC)c4)n4ccccc34)o2)ccc1N,64.5%,77.7%,64.2%,69%,56.1%,60.9%,56.3%,97.8%,,75%
O=C(Nc1cccc(-n2cc(-c3ccncc3)c(-c3cc(O)cc(Cl)c3)n2)c1)Nc1ccc(Cl)c(Cl)c1,-25.3% (active),30.8%,-56.5% (active),-1.66% (active),-53% (active),-61.8% (active),-84.7% (active),-50.9% (active),,4.08% (active)
CC1(C)CC2(C)CC(=O)C1C(C(=O)O)C2C(=O)O (configuration not stated),110%,113%,101%,108%,102%,102%,101%,117%,,96.4%
